Measured values reported in PubChem BioAssay (NCI).
Several values for one entry are separate records, joined by “and”; a condition that tells them apart may be missing. Equal entries are not always repeated. This is part of a sample that, as a whole, favours compounds with a hit. Of some 83,000 tested, about 20% had one in any assay.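 Results are percent growth after 48 hours of single-concentration exposure. 100 means growth as in untreated cells, lower positive values show inhibition; negative values down to -100 show cell death.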 A number with no mark means an inactive call. Activity calls are given as the source filed them. Starred links: 1 amine or outer side, 2 acyl side, 3 side chain; linkers in the order of their positions; H or OH if unused. Positions of bridges follow the written chain, without caps; N, C: chain ends. Non-standard residues stand in square brackets, D forms with d. Residues, ends and D or L forms follow the SMILES beside them. Chains are numbered I, II in the order given. Actinocin(9to1) = Cc1c2oc3c(C)ccc(C(=O)[*:1])c3nc-2c(C(=O)[*:2])c(N)c1=O; aThr = C[C@H](O)[C@H](N)C(=O)O; NMeV = CN[C@H](C(=O)O)C(C)C; Sar = CNCC(=O)O

Tested on: KM12 colon
Experiment: NCI-60 one-dose screen, 48 h (100 = growth as untreated, 0 = no growth, -100 = all killed)
Conditions: 0.0025 µM
Protocol: Growth inhibition of the KM12 human tumor cell line is measured as a screen for anti-cancer activity. Cells are grown in 96 well plates and exposed to the test compound for 48 hours. Compounds are tested at a single concentration, which is 10^-5 M for most compounds. The reported endpoint is percent growth (GI% or GIPRCNT), where numbers from 0 - 100% represent growth inhibition, and numbers from -100% - 0 represent cell death. For example, a value of 40 represents 60% growth inhibition. A value of 0 means no net growth occurred over the course of the experiment. A value of -40 indicates 40% of cells at the beginning of the experiment died by the end of the experiment. A value of -100 means all cells are dead at the end of the experiment.
NCI-60 Human Tumor Cell Lines Screen was performed using the standard one-dose NCI protocol, which is described in more detail at https://dtp.cancer.gov/discovery_development/nci-60/default.htm.
Compounds with GIPRCNT values below 10 were considered active. Activity score was based on GIPRCNT using the following formula: […]
Score is 0 for GIPRCNT values of 100 or above, 50 for GIPRCNT values of 0, and 100 for GIPRCNT values of -100.

Structure (SMILES)	growth [%]
Cc1c2oc3c(C)ccc(C(=O)N[C@@H]4C(=O)N[C@H](C(C)C)C(=O)N5CCC[C@H]5C(=O)N(C)CC(=O)N(C)[C@@H](C(C)C)C(=O)O[C@H]4C)c3nc-2c(C(=O)N[C@@H]2C(=O)N[C@H](C(C)C)C(=O)N3CCC[C@H]3C(=O)N(C)CC(=O)N(C)[C@@H](C(C)C)C(=O)O[C@H]2C)c(N)c1=O (I: [aThr][dV]P[Sar][NMeV] / II: [aThr][dV]P[Sar][NMeV]; ester I:1-I:C, II:1-II:C; linker I:N-II:N via Actinocin(9to1))	47.3

Same assay, conditions: 10 µM

Structure (SMILES)	growth
S=c1[nH]nc(Cc2ccccc2)c(=S)[nH]1	93.2%
Cc1c2oc3c(C)ccc(C(=O)N[C@@H]4C(=O)N[C@H](C(C)C)C(=O)N5CCC[C@H]5C(=O)N(C)CC(=O)N(C)[C@@H](C(C)C)C(=O)O[C@H]4C)c3nc-2c(C(=O)N[C@@H]2C(=O)N[C@H](C(C)C)C(=O)N3CCC[C@H]3C(=O)N(C)CC(=O)N(C)[C@@H](C(C)C)C(=O)O[C@H]2C)c(N)c1=O (I: [aThr][dV]P[Sar][NMeV] / II: [aThr][dV]P[Sar][NMeV]; ester I:1-I:C, II:1-II:C; linker I:N-II:N via Actinocin(9to1))	0.211% (active)
Cc1cnc(/C=N\NC(N)=S)c2cccc(N)c12	27.9%
Cc1cc(NCCCN(C)C)c2ccc3c(ccc4c(NCCCN(C)C)cc(C)nc43)c2n1	-97.6% (active)
BrC/C=C/C[P+](c1ccccc1)(c1ccccc1)c1ccccc1	16.1%
CSc1ccc2c(c1)C(N1CCN(C)CC1)Cc1ccccc1S2 (configuration not stated)	21.4%
O=C(/C(=C/c1ccccc1)CBr)c1ccccc1	88.5%
Nc1ccc2cc(Br)c3ccccc3c2c1	32.6%
CN1CCN(c2ccc3nc(-c4ccc5nc(-c6ccc(O)cc6)[nH]c5c4)[nH]c3c2)CC1	106%
N#C/C(=C1C=C/C(=N\O)C(Cl)=C\1)c1ccccc1	13.5%
COc1cc(C(C)(C)C)cc(OC)c1C(O)(c1c(OC)cc(C(C)(C)C)cc1OC)c1c(OC)cc(C(C)(C)C)cc1OC	-80.8% (active)
O=c1[nH]cc(F)c(=O)[nH]1	47% and 42.4%
CCCCCCCCCCCCCCCCCN	110%
CN(C)CCC(=O)c1c[nH]c2ccccc12	102%

Same assay, conditions: 25 µM

Structure (SMILES)	growth [%]
O=c1[nH]cc(F)c(=O)[nH]1	40.7

Same assay, conditions: 50 µM

Structure (SMILES)	growth [%]
O=c1[nH]cc(F)c(=O)[nH]1	32
